WRN inhibitor = inhibitors of human WRN helicase; Q14191; WRN helicase unwinding, fluorescent forked duplex, kinetic; Potency, µM (top dose mostly 114 µM), inactives show at the top dose activity change, negative = inhibition, most hits filed as inhibitors; 0.46% of 360,000 active; AID 651768; note: nearly all actives have a fitted effect of over 55% in size
Target sequence (Q14191 whole entry, looked up): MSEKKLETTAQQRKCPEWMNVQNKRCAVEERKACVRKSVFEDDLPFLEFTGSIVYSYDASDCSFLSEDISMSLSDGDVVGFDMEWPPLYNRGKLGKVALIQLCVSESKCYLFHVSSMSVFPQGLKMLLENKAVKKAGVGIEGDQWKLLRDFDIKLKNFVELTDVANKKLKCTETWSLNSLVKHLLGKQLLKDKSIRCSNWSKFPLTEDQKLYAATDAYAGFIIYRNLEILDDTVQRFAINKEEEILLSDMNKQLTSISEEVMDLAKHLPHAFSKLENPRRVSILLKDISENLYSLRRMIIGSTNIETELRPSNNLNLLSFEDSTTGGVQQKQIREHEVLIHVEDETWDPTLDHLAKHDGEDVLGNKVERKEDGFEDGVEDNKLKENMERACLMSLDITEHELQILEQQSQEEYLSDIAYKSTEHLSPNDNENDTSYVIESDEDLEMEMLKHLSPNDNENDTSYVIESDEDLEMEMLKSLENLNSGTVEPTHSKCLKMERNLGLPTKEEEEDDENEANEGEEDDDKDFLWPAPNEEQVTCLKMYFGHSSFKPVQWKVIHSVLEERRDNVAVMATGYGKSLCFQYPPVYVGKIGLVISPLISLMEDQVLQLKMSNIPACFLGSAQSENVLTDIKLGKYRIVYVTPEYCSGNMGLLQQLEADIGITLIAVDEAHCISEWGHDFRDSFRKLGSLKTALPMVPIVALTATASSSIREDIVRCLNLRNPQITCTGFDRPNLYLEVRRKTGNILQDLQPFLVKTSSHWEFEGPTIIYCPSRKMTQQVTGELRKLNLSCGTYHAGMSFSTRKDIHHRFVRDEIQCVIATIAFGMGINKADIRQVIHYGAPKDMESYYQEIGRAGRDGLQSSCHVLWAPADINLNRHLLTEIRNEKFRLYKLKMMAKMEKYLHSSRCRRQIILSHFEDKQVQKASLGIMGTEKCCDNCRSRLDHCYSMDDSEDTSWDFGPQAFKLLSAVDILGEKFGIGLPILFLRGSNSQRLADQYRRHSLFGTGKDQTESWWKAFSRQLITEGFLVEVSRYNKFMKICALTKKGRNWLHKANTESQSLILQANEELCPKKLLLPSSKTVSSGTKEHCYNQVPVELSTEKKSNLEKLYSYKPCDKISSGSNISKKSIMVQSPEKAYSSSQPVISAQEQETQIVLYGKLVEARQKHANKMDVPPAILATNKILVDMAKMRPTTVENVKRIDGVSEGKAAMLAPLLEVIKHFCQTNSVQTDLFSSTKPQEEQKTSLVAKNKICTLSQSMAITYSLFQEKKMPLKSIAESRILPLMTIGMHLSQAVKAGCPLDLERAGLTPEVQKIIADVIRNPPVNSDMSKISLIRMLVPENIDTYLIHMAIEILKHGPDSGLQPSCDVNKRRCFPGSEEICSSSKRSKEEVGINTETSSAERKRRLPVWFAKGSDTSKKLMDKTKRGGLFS
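Fluorescence dequenching readout, ex 525 nm/em 598 nm, kinetic mode: forked duplex DNA (100 nM final) with adjacent fluorophore and quencher unwound by WRN (20 nM final) with 2 mM ATP. Compound preincubation 15 min, room temperature.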
APE1 inh = blocks human APE1 abasic DNA cleavage; recombinant APE1, TAMRA/BHQ-2 abasic DNA cleavage fluorescence; Potency, µM (doses to about 65.8 µM), for inactives: top-dose activity change, negative = inhibition, most hits filed as inhibitors; 0.35% of 350,000 active; AID 2517;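 note: plate controls were vehicle for no effect and reference inhibitor for full effect; nearly all actives have a fitted effect of over 55% in size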
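Kinetic fluorescence read (525 ex/598 em nm, three reads 60 s apart) of AP-site incision; signal = third minus first read. Enzyme 0.75 nM, dual-labelled THF duplex 50 nM, compound preincubation 15 min RT.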
TR SRC2 fluor cs = Texas Red fluorescence interference in TRb-SRC2 counter-screen; 0.29% of 280,000 active; Potency, µM (highest dose often 106 µM), for the others: at the top dose fluorescence change, negative = quenching; TRb/SRC2 Texas Red total fluorescence interference; active = well fitted curve in either direction with a large enough effect; inconclusive = small, poorly fitted or top-dose-only effect
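Human TRβ ligand-binding domain (0.6 uM) and Texas Red SRC2 peptide (20 nM) in Tris buffer with 1 uM T3 and 5% DMSO were incubated with pinned compound for 5 hr at ambient temperature. Total fluorescence was computed as S + 2P (555/632 nm).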
BLM inh = blocks DNA unwinding by human BLM helicase; recombinant BLM DNA unwinding, fluorescence dequenching; 0.2% of 350,000 active; Potency, µM (doses to about 56.1 µM), inactives show at the top dose activity change, negative = inhibition, actives largely listed as inhibitors; P54132;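 note: plate controls were vehicle for no effect and no enzyme for full effect; nearly all actives have a fitted effect of over 35% in size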
TRb SRC2 PPI = inhibitors of human thyroid hormone receptor beta-SRC2 interaction | TRbeta-SRC2 peptide binding, fluorescence polarization; receptor liganded with 1 µM T3 | AID 1469 | P10828 | 0.065% of 280,000 active | Potency, µM (doses to about 106 µM), inactives show at the highest dose activity change, negative = inhibition, most hits filed as inhibitors;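 note: plate controls were bound peptide for no effect and peptide without receptor for full effect; nearly all actives have a fitted effect of over 50% in size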
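Human TRb LBD (0.6 uM) plus Texas Red-labeled SRC2 peptide (20 nM), 1uM T3, 5% DMSO, 5 hr at ambient temperature. Decreased polarization (555/632 nm) flags inhibition; data normalized to free and bound peptide controls.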
RECQ1 inh = blocks DNA unwinding by human RECQ1 | P46063 | RECQ1 DNA unwinding, red fluorescence kinetic read | Potency, µM (series often up to 57.3 µM), for inactives: top-dose activity, negative = inhibition, actives largely listed as inhibitors | 0.54% of 240,000 active | AID 2549;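 note: plate controls were vehicle for no effect and no enzyme for full effect; nearly all actives have a fitted effect of over 30% in size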
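50 nM RECQ1T1 preincubated 15 min with compound in Tris pH 8.0 buffer with MgCl2, DTT, Tween-20 and 2.5 ug/ml poly(dI-dC); started with 200 nM TAMRA/BHQ-2 forked duplex and 2 mM ATP. Unwinding read as fluorescence (525/598 nm), two reads 2 h apart.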
The depositor's hits bear a star; i = inactive; ? = inconclusive; · = no result given; ! = a repeat was not active; [ ] = dose if it differs, or a comment. The list is not random: actives were taken first. Their share in the collection is about 0.91%. Unless noted, calls come from the whole dose curve; as a rule, active = well fitted curve in the direction sought with a large enough effect; inconclusive = small, poorly fitted or top-dose-only effect, or another doubt; inactive = no such curve, though single readings can be large; an effect the other way counts as inactive or inconclusive. Unless noted, % is set by controls: 0 for no effect and ±100 for the full control effect; potency is the fitted concentration of half-maximal effect.

SMILES | WRN inhibitor | APE1 inh | TR SRC2 fluor cs | BLM inh | TRb SRC2 PPI | RECQ1 inh
COC(=O)c1sc(-c2cccs2)cc1NC(=O)/C=C/C(=O)O | 3% | -3% | -4% | 16µM* | -10% | -7%
CC(=O)C[C@@H](O)CC(=O)[C@H]1OC(=O)CCCCCCCCc2ccccc21 | 14% | 5% | · | · | · | ·
O=C(Nc1cccc(C(F)(F)F)c1)c1ccc2nc(-c3ccco3)c(-c3ccco3)nc2c1 | 25µM* | 14% | 8.9µM*[quencher] | ? | ? | i
O=C(CC(=O)c1ccccc1)CS(=O)(=O)c1ccccc1 | 5% | · | · | · | · | ·
N#Cc1c(SCC(=O)Nc2nc3ccccc3s2)sc2c(O)cc(=O)[nH]c12 | 40µM* | -66% | · | · | · | ·
Cc1ccc(C(=O)NC2(C(F)(F)F)N=C(c3ccccc3)N(Cc3ccccc3)C2=O)cc1 (stereo unspecified) | · | · | 1% | -14% | 4% | ·
Cc1cccc(C(=O)NNC(=O)c2cc3cc4ccccc4nc3s2)c1 | -30% | 8% | -2% | -5% | -13% | -3%
CCc1ccc(-c2nc(CN3CCC(C(=O)NCCc4ccc(Cl)cc4)CC3)c(C)o2)cc1 | · | · | 0% | -3% | -2% | ·
COc1ccc(C(=O)CC(=O)c2ccc(F)cc2)cc1 | -5% | · | · | · | · | ·
Cc1ccnc(NC(c2ccccc2)c2ccc3cccnc3c2O)c1 (stereo unspecified) | -7% | · | · | · | · | ·
COc1ccccc1NC(=O)c1sc2nc(-c3cc4cc(Cl)ccc4oc3=O)[nH]c(=O)c2c1C | · | · | 18µM*[quencher] | -3% | -11% | ·
COc1ccc2ncc3c(-c4ccc(C)c(C)c4)nn(CC(=O)Nc4ccccc4)c3c2c1 | · | · | 0% | -9% | 8% | ·
Cc1ccc(C2(COC(=O)C(C)C)CO2)c(OC(=O)C(C)C)c1 (stereo unspecified) | 6% | ? | 2% | -5% | 2% | i
CCCCC[C@H](O)/C=C/C1=C(CCCCCCC(=O)O)C(=O)CC1 | ? | -9% | 0% | 29% | -1% | 10µM*!
CCOC(=O)Nc1cc2c(c(N)n1)N=C(c1ccccc1)CN2 | 56µM* | · | · | · | · | ·
O=C1C=CC(=O)c2c(O)c(CO)c(CO)c(O)c21 | 7.9µM* | · | · | · | · | ·
O=C(NCc1n[nH]c(=S)n1-c1cccc(C(F)(F)F)c1)c1ccc(S(=O)(=O)N2CCCCC2)cc1 | -4% | 12% | · | -1% | · | ·
CC12C=C(/C=C/C=C/c3ccco3)C(C)(C1)C(/C=C/c1ccco1)CC2=O (stereo unspecified) | · | ? | -17%[11.2 µM] | -3%[12.4 µM] | 9%[11.2 µM] | 1.4µM*
CCOC(=O)CS(=O)(=O)c1nc(-c2ccc(F)cc2)cc(C(F)(F)F)n1 | 50µM* | -7% | -3% | -3% | -16% | -8%
Nc1c(C(=O)Nc2ccccc2Cl)c2ccccn2c1C(=O)c1ccccc1 | · | · | -1% | -1% | 1% | ·
CCCCCCCCCCCCCCCCCCOCC(COP(=O)([O-])OCC[N+](C)(C)C)OC (stereo unspecified) | · | -2% | · | · | · | ·
CC(/C=C/C=C(C)/C=C/C(=O)O)=C\C=C\C=C(C)\C=C\C=C(C)\C=C\C(=O)O | · | 2.5µM* | -4% | · | 6% | 11µM*
CCN(CC)c1ccc(NS(=O)(=O)c2ccc(-c3coc(C)n3)cc2)c(C)c1 | · | · | -19% | -16% | -2% | ·
CC(=O)Nc1ccc(S(=O)(=O)Nc2ccc(S(=O)(=O)N3CCCC3)cc2)cc1 | 0% | 1% | 0% | -3% | 8% | 6%
CC12CCC(/C(=C/NNc3ccc([N+](=O)[O-])cc3[N+](=O)[O-])C1=O)C2(C)C (stereo unspecified) | -9% | · | · | · | · | ·
O=C1NC(=S)S/C1=C\c1cc(Cl)cc(Cl)c1O | 35µM* | · | · | · | · | ·
O=C(CCN1C(=O)/C(=C\C=C\c2ccccc2)SC1=S)Nc1ccc(C(=O)O)cc1 | 56µM* | 13µM* | · | ? | · | ·
